Records with an inconclusive call do not appear. The source made the active and inactive calls. Unless noted, the call rests on the fitted dose curve; in most records, active means well fitted inhibition curve with a large enough effect; inconclusive means small, poorly fitted or top-dose-only effect; inactive means no such curve, though single readings can be large or run the other way.
Molecular target: Mitogen-activated protein kinase 10 (Mus musculus) (UniProt Q61831)
Test: JNK3 AlphaScreen Assay (AID 530; active means well fitted curve in either direction with a large enough effect, not every such curve was filed as active;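 further: kinase came from lysate of stimulated human HepG2 cells; signal reports phosphorylation of biotinylated GST-cJun 1-79 at Ser73 with 10 µM ATP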)
Conditions: JNK3 lysate, c-Jun phosphorylation; series mostly up to 57.1 µM
In short: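 HepG2 lysate (IL-1b/TNFa pre-activated) + biotin-GST-cJun 1-79 + anti-pSer73 cJun; cpd titration, 15 min RT; ATP 10 uM start; Tris pH 7.6, MgCl2, DTT, vanadate; beads in EDTA buffer; AlphaScreen.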

Compound	outcome
COC(=O)c1ccc(C(NC(=O)OCc2ccccc2)/C(F)=C/[C@@H](C)C(=O)N[C@@H](CO)Cc2ccccc2)cc1 (stereo partly specified)	inactive
O=C1C(Cl)=C(NC2CCc3ccccc32)C(=O)c2ncccc21 (stereo unspecified)	inactive
CC(Cc1ccccc1)C(=O)NCCO (stereo unspecified)	inactive
C[C@@H]1C=C[C@](Cc2ccccc2)(C(=O)NCCN2CCOCC2)N1C(=O)c1ccccc1	inactive
CC(=O)N1[C@H](Cc2ccccc2)C=C[C@]1(C)C(=O)NCc1ccc(C)o1	inactive
COC(=O)c1ccc(C(NC(=O)OCc2ccccc2)/C(C)=C/[C@@H](C)C(=O)NCc2cccnc2)cc1 (stereo partly specified)	inactive

Molecular target: Cytochrome P450 3A4 (Homo sapiens) (UniProt P08684)
Sequence (P08684 whole entry, looked up): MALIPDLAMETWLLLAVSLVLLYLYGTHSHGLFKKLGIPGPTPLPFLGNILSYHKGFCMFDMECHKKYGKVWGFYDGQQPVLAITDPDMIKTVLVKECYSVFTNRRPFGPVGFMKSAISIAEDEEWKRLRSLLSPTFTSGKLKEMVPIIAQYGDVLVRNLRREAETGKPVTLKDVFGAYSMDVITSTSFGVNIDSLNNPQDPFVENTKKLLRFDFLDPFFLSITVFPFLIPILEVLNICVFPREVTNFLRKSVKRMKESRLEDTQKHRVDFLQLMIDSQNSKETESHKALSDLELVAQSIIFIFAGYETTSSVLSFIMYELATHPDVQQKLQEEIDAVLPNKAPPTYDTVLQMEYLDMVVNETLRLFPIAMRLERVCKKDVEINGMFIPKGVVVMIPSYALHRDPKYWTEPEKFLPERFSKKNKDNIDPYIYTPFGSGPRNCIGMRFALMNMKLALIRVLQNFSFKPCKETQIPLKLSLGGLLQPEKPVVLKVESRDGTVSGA
Test: qHTS Assay for Inhibitors and Substrates of Cytochrome P450 3A4 (AID 884); further: potency means the concentration at half of the fitted maximal effect; nearly all actives have a fitted effect of over 50% in size
Conditions: recombinant CYP3A4, Luciferin-PPXE luminescence; series mostly up to 57.1 µM
In short: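 Luminescent readout of luciferin produced by CYP3A4 (20 nM) dealkylation of Luciferin-PPXE, 25 uM (its KM). NADPH-driven reaction ran 60 min at RT after 10 min compound preincubation; data scaled to 57 uM ketoconazole as 100% inhibition.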

Compound	Potency
COC(=O)c1ccc(C(/C=C/[C@@H](C)C(=O)NCc2ccc(OC)c(O)c2)NC(=O)OCc2ccccc2)cc1 (stereo partly specified)	6.31 µM (active)
COC(=O)c1ccc(C(NC(=O)OCc2ccccc2)/C(F)=C/[C@@H](C)C(=O)Nc2ccc(OC)cc2)cc1 (stereo partly specified)	2 µM (active)
COC(=O)[C@H](Cc1ccccc1)NC(=O)[C@H]1C[C@@H]1[C@H](NC(=O)OCc1ccccc1)c1ccccc1	7.94 µM (active)
COC(=O)[C@H](Cc1ccccc1)NC(=O)[C@]1(C)C[C@H]1[C@H](NC(=O)OCc1ccccc1)c1ccccc1	2 µM (active)
COC(=O)c1ccc(C(NC(=O)OCc2ccccc2)/C(F)=C/[C@@H](C)C(=O)NCc2nc3ccccc3s2)cc1 (stereo partly specified)	7.94 µM (active)
COCCNC(=O)[C@@]1(C)C=C[C@@H](Cc2ccccc2)N1C(=O)c1ccccc1	7.94 µM (active)
CCCCCCN(C(=O)CCCCCN1C(=O)NC(c2cccc([N+](=O)[O-])c2)C(C(=O)OCc2ccccc2)=C1C)C(C(=O)NCCCC)c1ccc(OCC(=O)OC)c(C(=O)OC)c1 (stereo unspecified)	3.16 µM (active)
COC(=O)c1ccc(C(NC(=O)OCc2ccccc2)/C(F)=C/[C@@H](C)C(=O)NCc2cccnc2)cc1 (stereo partly specified)	1.26 µM (active)
COC(=O)c1ccc(C(/C=C/[C@@H](C)C(=O)NCc2cc(C)n(C)n2)NC(=O)OCc2ccccc2)cc1 (stereo partly specified)	2 µM (active)
COC(=O)c1ccc(C(NC(=O)OCc2ccccc2)/C(C)=C/[C@@H](C)C(=O)NCc2nn(-c3ccccc3)nc2C)cc1 (stereo partly specified)	2.51 µM (active)
COC(=O)[C@@H]1CCCN1C(=O)[C@H]1C[C@@H]1[C@H](NC(=O)OCc1ccccc1)c1ccccc1	10 µM (active)
COC(=O)N1[C@H](Cc2ccccc2)C=C[C@]1(C)C(=O)NCc1ccccn1	7.94 µM (active)
COC(=O)[C@@H]1C[C@H]1[C@@H](NC(=O)c1ccc(Br)cc1)c1ccccc1	25.1 µM (active)
CC(C)NC(=O)[C@@H]1C[C@H]1[C@@H](NC(=O)OCc1ccccc1)c1ccccc1	3.98 µM (active)
COC(=O)c1ccc(C(NC(=O)OCc2ccccc2)/C(=C/[C@@H](C)C(=O)NCCc2c[nH]c3ccccc23)c2cccnc2)cc1 (stereo partly specified)	1.58 µM (active)
CC1(C(=O)NCc2cc(F)cc(C(F)(F)F)c2)C=CC2(CCCCC2)N1C(=O)c1ccccc1 (stereo unspecified)	6.31 µM (active)
COC(=O)[C@@]1(C)C=C[C@@H](Cc2ccccc2)N1C	12.6 µM (active)
CC(C)NC(=O)[C@@H]1C[C@@]1(C)[C@@H](NC(=O)OCc1ccccc1)c1ccccc1	10 µM (active)
CC(C)CC1(C(=O)NCC2CC2)C=CCN1C(=O)c1ccccc1 (stereo unspecified)	15.8 µM (active)
COC(=O)c1ccc(C(NC(=O)OCc2ccccc2)/C(=C/[C@@H](C)C(=O)Nc2ccccc2)c2cccnc2)cc1 (stereo partly specified)	1.58 µM (active)
COC(=O)c1ccc(C(NC(=O)OCc2ccccc2)/C(=C/[C@@H](C)C(=O)Nc2ccc(OC)cc2)c2cccnc2)cc1 (stereo partly specified)	1 µM (active)
CCCCNC(=O)C(c1ccc(OCC(=O)OC)c(C(=O)OC)c1)N(Cc1ccccc1)C(=O)CCCCCN1C(=O)NC(c2ccc(-c3ccccc3)cc2)C(C(=O)OCc2ccccc2)=C1C (stereo unspecified)	5.01 µM (active)
COC(=O)c1ccc(C(NC(=O)OCc2ccccc2)/C(=C/[C@@H](C)C(=O)NCc2ccc(OC)c(OC)c2)c2cccnc2)cc1 (stereo partly specified)	3.16 µM (active)
CNC(=O)[C@@H]1C[C@H]1[C@@H](NC(=O)OCc1ccccc1)c1ccccc1	12.6 µM (active)
COC(=O)c1ccc(C(NC(=O)OCc2ccccc2)/C(=C/[C@@H](C)C(=O)NCc2nc3ccccc3s2)c2cccnc2)cc1 (stereo partly specified)	2 µM (active)

— PubChem BioAssay (NCATS)
